A selection: hits, their analogues and other compounds. The true share with any hit is near 3.4%.
GPR151 ag: activators of human GPR151; PathHunter beta-arrestin GPR151 cells, luminescence; activation, % at 11.2 µM; Q8TDV0; 1% of 650,000 active; in the data active = activation above about 4.9%
TEAD-YAP inh: TEAD-YAP interaction inhibition; HEK-TIYL cells, TEAD-Gal4/YAP UAS-luciferase luminescence; 1.4% of 640,000 active; inhibition, % at 9.12 µM; AID 1259422; in the data active = inhibition above about 32%
MITF inh: human MITF inhibition, primary screen | O75030 | AlphaScreen MITF homodimerization, bead proximity signal | inhibition, % at 2.6 µM | 0.91% of 650,000 active; in the data active = inhibition above about 50%
Target sequence (O75030 whole entry, looked up): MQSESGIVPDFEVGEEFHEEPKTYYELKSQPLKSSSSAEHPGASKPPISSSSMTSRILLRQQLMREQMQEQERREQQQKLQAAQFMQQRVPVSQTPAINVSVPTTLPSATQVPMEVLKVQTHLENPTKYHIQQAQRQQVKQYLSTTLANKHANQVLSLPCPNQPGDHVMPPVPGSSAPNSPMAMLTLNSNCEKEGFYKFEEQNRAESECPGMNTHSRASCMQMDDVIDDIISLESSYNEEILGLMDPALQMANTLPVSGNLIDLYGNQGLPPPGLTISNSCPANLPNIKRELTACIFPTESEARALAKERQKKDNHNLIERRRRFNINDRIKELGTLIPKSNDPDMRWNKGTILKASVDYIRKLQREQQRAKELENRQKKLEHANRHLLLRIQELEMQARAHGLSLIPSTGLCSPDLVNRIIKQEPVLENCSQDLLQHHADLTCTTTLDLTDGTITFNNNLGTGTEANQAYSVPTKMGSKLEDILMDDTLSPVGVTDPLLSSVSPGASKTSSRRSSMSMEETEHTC
FBW7 act: activators of human E3 ligase FBW7 | AlphaScreen FBW7–phospho-cyclin E peptide binding, activator screen | normalized activity (activation), % at 26.1 µM | 0.13% of 650,000 active; in the data active = normalized activity above about 1.9%;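 note: purified mutant Fbw7 with reduced substrate affinity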
GPR151 confirm: human GPR151 activation, confirmation screen; AID 1508609; 6,700 tested, under 10 active; activation, % at 11.2 µM; shares compounds with GPR151 ag; GPR151 PathHunter beta-arrestin cells, luminescence, 90 min; % of EA-reagent control over plate median;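 active = mean percent activation across replicates above the confirmation screen cutoff of 4.91%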
GPR119 ag: GPR119 activation, counter-screen for GPR151 activators. shares compounds with GPR151 ag. GPR119 PathHunter beta-arrestin cells, luminescence, 90 min; 0 = compound-well median, 100 = enzyme-acceptor control. activation, % at 11.2 µM. 0.3% of 6,700 active;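 active = mean percent activation in the counterscreen above 29.09%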;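 note: counterscreen on off-target GPR119 to flag nonselective hits from the GPR151 activator screen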
Hits are given with their value; - = inactive; . = not tested or not shown; ! = not confirmed by another sample.

SMILES	GPR151 ag	TEAD-YAP inh	MITF inh	FBW7 act	GPR151 confirm	GPR119 ag
CCOc1ccccc1/C=C1\Oc2c(ccc(O)c2CN2CCN(CCO)CC2)C1=O	6.8	-	-	-	-	-
CC(C(=O)Nc1ccc(Br)cn1)N1Cc2ccccc2C1=O (centres undefined)	7.2	85	-	-	-	-
Cc1ccccc1NC(=O)C1CC(=O)OC1c1ccccc1 (centres undefined)	-	-	-	-	.	.
COc1cc(C2C(C(=O)OC(C)(C)C)=C(C)NC3=C2C(=O)CC(C)(C)C3)ccc1O (centres undefined)	5.4	-	-	-	-	-
CC1(C)Cc2ccccc2/C(=C/C(=O)C(=O)NCc2ccccc2)N1	6.6	-	-	-	-	-
COC(=O)C1C(=O)C(C(C)=O)C(=O)CC1(C)C (centres undefined)	-	-	-	-	.	.
COc1ccc(C2/C(=C(/O)c3ccc(Cl)cc3)C(=O)C(=O)N2CCO)cc1OC (centres undefined)	-	-	-	-	.	.
COc1ccc(C2Nc3ccccc3S(=O)(=O)N2Cc2ccccc2)cc1[N+](=O)[O-] (centres undefined)	-	-	-	-	.	.
CCN1C(=O)NC(=O)/C(=C\c2cc(C)n(-c3ccc(O)cc3)c2C)C1=O	-	-	-	-	.	.
CCN(CC)c1nc(NCc2cccc(C(F)(F)F)c2)nc(Nc2ccc(C(F)(F)F)cc2)n1	-	-	-	-	.	.
O=C(NC1CC1)C1CCN(C(=O)Nc2ccccc2)CC1	-	-	-	-	.	.
Cc1ccc(S(=O)(=O)NCCCOC(C)C)cc1	5.0	-	-	-	-	-
N#C/C(=C/c1ccc(N2CCOCC2)c([N+](=O)[O-])c1)c1nc2ccccc2[nH]1	5.2	-	-	-	-	-
CCO/C(C)=C/c1oc2ccc(-c3ccccc3)cc2[n+]1CCCS(=O)(=O)O	5.6	-	-	-	-	-
O=C1CCC(C(=O)Nc2cc(F)cc(F)c2)=NN1	6.4	-	-	-	-	-
O=C(N/N=C/c1cccc(O)c1)c1ccc(Br)o1	8.3	-	-	-	-	-
CCOC(=O)C1CCCN(C(=O)c2cc(S(=O)(=O)N3CCOCC3)cn2C)C1 (centres undefined)	9.2	-	-	-	-	-
CCc1cccc(NC(=O)CCC(=O)Nc2cccc(CC)c2)c1	7.5	-	-	-	-	-
O=C(CCc1nnc(C2(c3ccc(Cl)cc3)CCC2)o1)NCc1ccccn1	5.1	-	-	-	-	-
COc1ccc(CCNC(=O)c2cccc(NCCN3CCOCC3)n2)cc1	-	-	-	-	.	.
O=C(CCNS(=O)(=O)c1ccc2[nH]c(=O)ccc2c1)NCc1ccccc1	8.2	-	-	-	-	-
CC(C)(C)c1ccc(C(=O)Nc2ncc(S(=O)(=O)c3ccc([N+](=O)[O-])cc3)s2)cc1	-	-	-	-	.	.
O=S(=O)(NCc1cn2ccccc2n1)c1ccc(Oc2ccccc2)cc1	-	-	-	-	.	.
CC1(C)NC(=O)N(c2ccc([N+](=O)[O-])c(C(F)(F)F)c2)C1=O	5.5!	-	-	-	-	-
COCCCN1C(=O)C(=O)/C(=C(\O)c2ccccc2)C1c1ccc(C(C)C)cc1 (centres undefined)	5.3	-	-	-	-	-
SMILES	GPR151 ag	TEAD-YAP inh	MITF inh	FBW7 act	GPR151 confirm	GPR119 ag
CCOC(=O)CSc1nc2c(sc(=S)n2-c2ccc(C(=O)OCC)cc2)c2nc3ccccc3n12	-	-	-	-	.	.
CC(Oc1ccc(C(C)(C)C)cc1)C(=O)NC1CCS(=O)(=O)C1 (centres undefined)	5.2	-	-	-	-	-
COc1ccc(/C=C/CN2CCc3nnc(CNC(=O)c4cccc(F)c4)n3CC2)cc1	-	-	-	-	.	.
Fc1ccccc1-c1cccc2ccc(N3CCN(c4ncnc5nc[nH]c45)CC3)nc12	6.3	-	-	-	-	-
CCCCSc1nnc2c(n1)OC(c1ccccc1OCC(=O)OCC)Nc1ccccc1-2 (centres undefined)	5.1	-	-	-	-	-
Cn1c(=NC(=O)CS(=O)(=O)c2ccccc2)sc2ccccc21	5.0	-	-	-	-	-
CC(C)n1c(NCCN2CCOCC2)nc2c(Nc3ccc(N4CCOCC4)cc3)ncnc21	-	-	-	-	.	.
Cc1ccc(CNC(=O)CCc2nnc(C3(c4ccc(Cl)cc4)CCC3)o2)s1	-	-	-	-	.	.
CC(=O)Nc1ccc(Nc2c(-c3ccc4c(c3)OCC(=O)N4)c(=O)c2=O)cc1	8.7	-	-	-	-	-
O=C1C2C3C=CC(C3=C3CCCC3)C2C(=O)N1c1cccc(Cl)c1 (centres undefined)	-	-	-	-	.	.
COc1ccc(OCC(=O)NCCSc2ccccc2)cc1	10	-	-	-	-	-
COC(=O)c1ccc(NC(=S)NCCO)cc1	6.3	-	-	-	-	-
O=C(CSc1n[nH]c(-c2ccncc2)n1)c1ccc(Cl)cc1	5.0	-	-	-	-	-
O=C(NC(=S)Nc1ccc(Cl)cn1)c1ccccc1[N+](=O)[O-]	-	-	-	-	.	.
O=C(/C=C/c1ccco1)N1CCN(c2ccc(N3CCOCC3)nn2)CC1	-	-	-	-	.	.
COc1ccc(S(=O)(=O)c2cnc3ccc(Cl)cc3c2N2CCN(C)CC2)cc1	-	-	-	-	.	.
CC(Oc1cccc(Cl)c1)C(=O)Nc1nccs1 (centres undefined)	6.0	-	-	-	-	-
COc1ccc(OCC#CCNC(C)(C)C)cc1	8.7	-	-	-	-	-
COc1cccc(CN2CCC(C(=O)N3CCOCC3)CC2)c1OC	-	-	-	-	.	.
CCS(=O)(=O)Nc1cc([N+](=O)[O-])ccc1OC	-	-	-	-	.	.
Cc1nc(C)c(NC(=O)N2CCCCC2C)cc1NC(=O)N1CCCCC1C (centres undefined)	4.9	-	-	-	-	-
CCCNC(=O)CCCOc1ccc(Cl)cc1Cl	13	-	-	-	-	-
Cc1ccc(Cl)cc1S(=O)(=O)N1CCC(NC(=O)c2ccco2)CC1	-	-	-	-	.	.
CCOc1ccc(C(C)NC(=O)c2ccc(F)cc2)cc1 (centres undefined)	-	-	-	-	.	.
COc1ccc(S(=O)(=O)NCC2CCCN(C(=O)c3sccc3C)C2)cc1 (centres undefined)	5.5	-	-	-	-	-
SMILES	GPR151 ag	TEAD-YAP inh	MITF inh	FBW7 act	GPR151 confirm	GPR119 ag
O=C(c1ccccc1F)N1CCN(C2CCCCC2)CC1	-	-	-	-	.	.
Cc1ccc(S(=O)(=O)N2c3ccccc3CC2C)cc1 (centres undefined)	-	-	-	-	.	.
COC(=O)C1=CN(Cc2ccc(F)cc2)C=C(C(=O)OC)C1c1ccc(O)cc1	-	-	-	-	.	.
Cc1cnc(NC(=O)Cc2ccsc2)s1	6.3	-	-	-	-	-
CCOc1ccc2oc(C(=O)NC3=NCCS3)c(C)c2c1	-	-	-	-	.	.
CC(=O)Nc1cc(C(=O)c2ccccc2)ccc1N1CCOCC1	6.1	-	-	-	-	-
CCOC(=O)C1=C(C)N(C)C(=S)NC1c1ccccc1[N+](=O)[O-] (centres undefined)	-	-	-	-	.	.

Compound activity from PubChem.
